From article PMC4336329 (PLoS ONE, 2015) come the findings set out here.

The campaign covered roughly 310,000 compounds. About 14,000 (4.5%) showed an effect of 50% or more. Effects have a minus sign here. Only a selection was taken, and strong results are over-represented in it overall.
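Further: peak tail current of the secondary pulse compared with the same well before compound.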

The target of this assay is human ether-à-go-go-related gene (hERG) potassium channel (human, UniProt Q12809). Briefly: primary screen, population patch clamp on CHO cells stably expressing hERG; higher = less effect of the substance.
Sequence of human ether-à-go-go-related gene (hERG) potassium channel (Q12809 whole entry, looked up): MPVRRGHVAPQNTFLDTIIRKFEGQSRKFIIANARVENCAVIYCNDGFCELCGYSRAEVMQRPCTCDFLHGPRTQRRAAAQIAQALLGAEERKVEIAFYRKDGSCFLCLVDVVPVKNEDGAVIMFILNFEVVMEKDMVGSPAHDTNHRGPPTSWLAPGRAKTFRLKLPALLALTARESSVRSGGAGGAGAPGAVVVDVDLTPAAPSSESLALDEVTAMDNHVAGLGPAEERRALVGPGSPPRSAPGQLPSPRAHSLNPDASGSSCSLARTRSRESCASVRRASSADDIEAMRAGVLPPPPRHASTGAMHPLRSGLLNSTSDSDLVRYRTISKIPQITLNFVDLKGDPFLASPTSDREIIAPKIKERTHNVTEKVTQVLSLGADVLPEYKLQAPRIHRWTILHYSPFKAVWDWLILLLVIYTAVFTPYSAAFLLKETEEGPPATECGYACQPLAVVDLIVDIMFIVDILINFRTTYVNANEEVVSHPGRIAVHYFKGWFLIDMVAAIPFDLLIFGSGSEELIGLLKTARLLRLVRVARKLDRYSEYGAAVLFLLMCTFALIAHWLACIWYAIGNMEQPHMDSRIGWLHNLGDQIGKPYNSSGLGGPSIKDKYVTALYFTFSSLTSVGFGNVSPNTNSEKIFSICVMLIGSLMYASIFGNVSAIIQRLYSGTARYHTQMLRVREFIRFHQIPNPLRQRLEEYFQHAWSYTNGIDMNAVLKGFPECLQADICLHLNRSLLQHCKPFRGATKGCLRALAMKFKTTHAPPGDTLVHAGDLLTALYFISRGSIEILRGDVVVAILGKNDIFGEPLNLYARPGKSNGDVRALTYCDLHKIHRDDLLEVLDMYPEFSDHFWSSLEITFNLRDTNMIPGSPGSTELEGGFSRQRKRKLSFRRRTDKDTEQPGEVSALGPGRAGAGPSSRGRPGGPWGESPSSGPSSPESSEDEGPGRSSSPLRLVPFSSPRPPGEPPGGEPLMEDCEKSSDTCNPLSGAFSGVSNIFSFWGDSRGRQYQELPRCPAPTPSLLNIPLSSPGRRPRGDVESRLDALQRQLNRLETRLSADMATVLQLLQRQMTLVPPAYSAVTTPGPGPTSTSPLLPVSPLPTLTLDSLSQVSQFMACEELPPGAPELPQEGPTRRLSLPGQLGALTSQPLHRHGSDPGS
On to `CCOC(=O)C1CCCN(C(=O)CCCn2nc(C)n3c(cc4sccc43)c2=O)C1` (centres unmarked), for which the “hERG current change (%, negative = inhibition) at 10uM” value is reported as -49.3%.
Under `OC(CN1CCN(C(c2ccccc2)c2ccccc2)CC1)c1ccc(Br)cc1` (centres unmarked) stands -28.8%; under `Cc1cc(=O)oc2cc(OCC(=O)OCC(=O)NC3CC3)ccc12`, 16.4%; under `COC(=O)C[C@H]1c2cc(F)ccc2S(=O)(=O)N1c1ccccc1`, 8.82%.
In the case of `CCOC(=O)c1cc2c(=O)n3ccccc3nc2n(Cc2ccco2)c1=NC(=O)c1ccc(OC)cc1`, the “hERG current change (%, negative = inhibition) at 10uM” value was -54.3%.
Under `Br.CN1C(c2ccc(F)cc2)=CS/C1=C(/C#N)c1nnc(N2CCOCC2)n1-c1ccccc1` stands -23.8%; under `Cc1ccc(C)c(/C=C/C(=O)c2ccccc(=O)c2O)c1`, -50.7%; under `COc1ccccc1/C=N/NC(=O)c1cccc(NC(=O)c2ccccc2C)c1`, -4.64%.
As for `O=C(NCc1cccnc1)c1ccc(COc2ccc(Cl)cc2)cc1`, the “hERG current change (%, negative = inhibition) at 10uM” value is -58.6%.
With `Brc1ccc2ncnc(NCc3ccco3)c2c1`, the “hERG current change (%, negative = inhibition) at 10uM” value was -39.5%.
The value for `OC1=C(O)c2nc3ccccc3nc21` was -1.17%.
Under `Cn1c(SCc2nc3ccccc3s2)nnc1-c1cccs1` stands -36%.
Under `CC(=O)N1CCN(C(=O)CSc2nc3c(cnn3-c3ccccc3)c(=O)[nH]2)CC1` stands -9.1%; under `CC(CC(=O)Nc1ccccc1)n1ccnc1` (centres unmarked), -5.07%.
As for `CCOc1ccc(-n2cnnn2)cc1S(=O)(=O)NCc1ccccc1`, the “hERG current change (%, negative = inhibition) at 10uM” value is given as -71%.
For the molecule `CC(c1ccccc1)n1c(-c2ccc(Cl)cc2)n[nH]c1=S` (centres unmarked), the “hERG current change (%, negative = inhibition) at 10uM” value is recorded as 13.9%.
The value for `O=C(NCCN1CCOCC1)c1ccc2c(c1)N(Cc1ccc(Cl)cc1)CCS2` was -29.8%.
Turning to `COc1ccccc1C1CC(c2ccccc2)=NN1C(=O)c1ccccc1` (centres unmarked), the “hERG current change (%, negative = inhibition) at 10uM” value is listed as 11.9%.
With `CCc1ccc(C(=O)c2cnc3ccc(OC)cc3c2N2CCN(CC)CC2)cc1`, the “hERG current change (%, negative = inhibition) at 10uM” value is given as -67.7%.
With `CCCn1ncc(CN2CCN(Cc3ccsc3)C(CCO)C2)c1C` (centres unmarked), the “hERG current change (%, negative = inhibition) at 10uM” value is listed as -5.55%.
Regarding `O=C(Nc1ccc(Br)cc1)N1CCc2ccccc2C1`, the “hERG current change (%, negative = inhibition) at 10uM” value is 2.91%.
The value for `Cc1ccc(C)c(C(=O)COC(=O)Cn2[nH]c(=O)c3ccccc3c2=O)c1` was 5.51%; that for `CCCN1CCN(S(=O)(=O)c2ccc(-n3cnnn3)cc2)CC1` was -28%.
The value for `Cc1cccc(N2CCN(C(=O)c3cccc(N4C(=O)C5CC=CC(C)C5C4=O)c3)CC2)c1C` (centres unmarked) was -12.5%; that for `O=C(C1CC1)N1CCN(C(c2ccccc2)c2ccccc2)CC1` was 6.33%.
On to `COc1cccc(CNC(=O)C2CCN(S(=O)(=O)c3ccc(C)cc3)CC2)c1`, for which the “hERG current change (%, negative = inhibition) at 10uM” value is listed as -50.4%.
The value for `Cc1cc(NC(=O)CSc2nc(CC(C)(C)C)nc3c2c(=O)n(C)c(=O)n3C)no1` was 4.05%; that for `CCOC(=O)c1c(C)n(C)c2ccc(OCC(O)CNC(CC)CO)cc12` (centres unmarked) was -7.11%; that for `COc1cccc(C(O)c2nc3ccccc3n2C)c1` (centres unmarked) was 3.27%.
For `O=C(CN1C(=O)NC2(CCCCC2)C1=O)N1CCN(S(=O)(=O)c2cccc(F)c2)CC1`, the “hERG current change (%, negative = inhibition) at 10uM” value was -61.8%.
The value for `CC1CC(C)CN(C(=O)/C(=C\c2ccccc2)c2ccccc2)C1` (centres unmarked) was -27.4%; that for `CCc1nnc(NS(=O)(=O)c2ccc(Nc3ccc([N+](=O)[O-])c4nonc34)cc2)s1` was 46.6%.
Take `O=C(c1ccc(Br)o1)N1CCN(c2ccc3nnc(-c4ccccc4)n3n2)CC1`: the “hERG current change (%, negative = inhibition) at 10uM” value was -79.1%.
The value for `CCC(=O)c1ccc(OCC(O)CN2CC(C)OC(C)C2)cc1.O=C(O)C(=O)O` (centres unmarked) was 14%; that for `CC(C)C[C@H](NC(=O)c1nc[nH]c1C(=O)N[C@@H](CC(C)C)C(=O)OCc1ccccc1)C(=O)OCc1ccccc1` was 16.2%.
Under `CCn1c(Cc2ccccc2)nnc1SCC(=O)Nc1ccccc1F` stands -5.46%; under `CCC1CCCCN1CCCNC(=O)Cn1ncn2nc(-c3ccc(OC)cc3)cc2c1=O` (centres unmarked), -42.1%.
In the case of `CCn1nc(C)c(CNC(=O)Nc2ccccc2C(=O)OC)c1C`, the “hERG current change (%, negative = inhibition) at 10uM” value is 13.5%.
In the case of `CC(C)C1N(C(=O)CN2CCCC2)CCN1S(=O)(=O)c1ccccc1` (centres unmarked), the “hERG current change (%, negative = inhibition) at 10uM” value was 11%.
The value for `O=C(NCCc1nc2ccccc2[nH]1)/C(=C/c1ccc(F)cc1)NC(=O)c1ccco1` was -62.8%; that for `Cc1sc2ncnc(OCC(=O)N3CCN(C(=O)c4ccco4)CC3)c2c1C` was -30.8%; that for `CC1(c2ccc(Cl)cc2)NC(=O)N(CC(=O)N2CCN(S(=O)(=O)c3ccccc3)CC2)C1=O` (centres unmarked) was -50%.
Under `O=C(CN1CCCCCC1)NCCN1C(=O)S/C(=C\c2ccccc2Cl)C1=O` stands -9.34%; under `CN1CCN(S(=O)(=O)c2cccc(C(=O)Nc3cccc(S(N)(=O)=O)c3)c2)CC1`, 12.8%.
Under `C#CCN1CCN(c2cccc(C(F)(F)F)c2)CC1` stands 8.78%; under `O=S(=O)(NCCOc1ccccc1Cl)c1ccc2oc3ccccc3c2c1`, 3.52%; under `COCc1ccc(CN2CCCC(CCC(=O)NCc3cccc(OC)c3)C2)o1` (centres unmarked), -23.5%.
`COc1cccc(-c2nnc(SCC(=O)Nc3ccc4c(c3)OCCO4)n2Cc2ccco2)c1`: the “hERG current change (%, negative = inhibition) at 10uM” value is -15.1%.
Under `CCN1CCN(c2cc(C)c3cc(NC(=S)NCc4cccs4)ccc3n2)CC1` stands -59.7%; under `Br.COC(=O)CN1C2=NCCCN2c2ccccc21`, -11.8%.
For the molecule `CCOC(=O)C(=CNc1ccc2c(c1)nnn2-c1ccc(Cl)cc1)C(=O)OCC`, the “hERG current change (%, negative = inhibition) at 10uM” value was -5.02%.
The value for `CC(=O)OC1(c2ccccc2)CCN(C)CC1(C)C.Cl` (centres unmarked) was 35.4%.
With `CCCCn1cnc2cc(NCc3ccncc3)ccc21`, the “hERG current change (%, negative = inhibition) at 10uM” value was -1.31%.
The value for `CCOC(=O)N1CCN(C(=O)CCc2ccccc2)CC1` was 5.12%; that for `COc1ccccc1OCC(=O)Nc1ccccc1C(=O)NC1CC1` was -8.86%.
As to `COc1ccc(OC)c(-c2nc(C(=O)NCCCN3CCOCC3)cc3c2[nH]c2ccccc23)c1`, the “hERG current change (%, negative = inhibition) at 10uM” value is reported as -65.7%.
As to `O=C(N/N=C/c1cccc2ccccc12)c1ccccc1Cl`, the “hERG current change (%, negative = inhibition) at 10uM” value is recorded as 8.63%.
The value for `COc1ccc(N2CCN(CCC(N)=O)CC2)cc1` was 3.39%; that for `NC(N)=N/N=C/c1c(Cl)cccc1Cl` was -10.3%; that for `COc1ccc(C(CC(=O)N2CCCCC2)c2c(OC)cc(OC)c3c(-c4ccccc4)cc(=O)oc23)cc1` (centres unmarked) was 0.849%.
`Cc1cccc(NC(=O)CSCC(=O)N2CCN(c3cccc(C(F)(F)F)c3)CC2)c1`: the “hERG current change (%, negative = inhibition) at 10uM” value is given as -21.8%.
As for `Cn1c(=O)c2c(nc(NCc3ccc4c(c3)OCO4)n2C)n(C)c1=O`, the “hERG current change (%, negative = inhibition) at 10uM” value is given as -13.1%.
Under `Cc1c(C(=O)NCCc2ccccc2)oc2ccccc12` stands 1.98%.
As to `CC1CCCCC1NC(=O)c1cn(C)c2ccc(S(=O)(=O)N3CCCC3)cc2c1=O` (centres unmarked), the “hERG current change (%, negative = inhibition) at 10uM” value is given as -0.37%.
For the molecule `Cc1cccc(N2CCN(C(=O)c3ccc(Cl)c(S(=O)(=O)NCc4ccco4)c3)CC2)c1C`, the “hERG current change (%, negative = inhibition) at 10uM” value is 4.75%.
Under `CC(O)CNCCNCc1c(OCc2ccccc2)ccc2ccccc12.Cl` (centres unmarked) stands -34.6%.
Under `CCN(CC(=O)Nc1ccc(NC(C)=O)cc1)C(=O)c1ccc(NC2CC2)c([N+](=O)[O-])c1` stands -46.1%; under `CCN(CC)C(=O)c1c2c(nc3ccccc13)-c1ccccc1CC2`, -12.6%; under `CCc1ccc(-c2cc(C(=O)Nn3cnnc3)c3ccccc3n2)cc1`, 10.7%.
`Cc1cc(=O)oc2c1ccc1ccccc12`: the “hERG current change (%, negative = inhibition) at 10uM” value is 18.7%.
Under `Cn1nc(-c2ccc(Cl)cc2)c2cc(C(=O)N3CCN(C(=O)c4ccco4)CC3)sc21` stands -20.7%.
As to `O=C(Nc1cccnc1)c1cccc(S(=O)(=O)N2CCOCC2)c1`, the “hERG current change (%, negative = inhibition) at 10uM” value is listed as 4.06%.
Under `COc1ccc2c(c1)c(C(=O)OCCN(C)C)c(C)n2C.Cl` stands -1.4%; under `CCOC(=O)CNc1c(-c2ccccc2)nc2ccc(Cl)cn12`, -64.4%.
The value for `Cc1ccc(-n2ncc3c2ncn2c(C)nnc32)cc1C` was -10.5%.
The value for `Cc1ccc(NC(=O)COC(=O)c2ccc(Cl)nc2)cc1S(=O)(=O)N1CCCCC1` was 15.2%; that for `Cc1cc(C)nc(N(C#N)CC(=O)c2ccccc2)n1` was -42.9%; that for `O=C(CCn1c(=O)c2ccccc2n(Cc2ccccc2)c1=O)NCc1ccc2c(c1)OCO2` was -4.33%.
`Cc1cc(C(=O)N/N=C/c2cccc([N+](=O)[O-])c2)c(C)n1-c1ccccc1`: the “hERG current change (%, negative = inhibition) at 10uM” value is 8.8%.
Under `CN(Cc1ccc(Cl)s1)C(=O)CNC(=O)CNC(=O)c1ccc(Cl)cc1Cl` stands -56.8%; under `CC1(C(=O)OCC(=O)Nc2cccc(S(=O)(=O)NC3=NCCCCC3)c2)CC1(Cl)Cl` (centres unmarked), 10.7%.
Consider `CC1Oc2ccccc2N(CC(=O)N(Cc2ccccc2)Cc2ccccn2)C1=O` (centres unmarked), for which the “hERG current change (%, negative = inhibition) at 10uM” value is reported as 0.288%.
Under `CCOC(=O)c1noc(C)c1C(=O)Nc1nc(C)cc(C)n1` stands 11.5%.
As for `O=[N+]([O-])/C=C/c1cn(Cc2ccc(Cl)cc2)c2ccccc12`, the “hERG current change (%, negative = inhibition) at 10uM” value was determined as 2.65%.
Under `COc1ccc(NS(=O)(=O)c2cn(C)cn2)cc1` stands 11.9%; under `CCN1CCN(c2ccc(NC(=O)c3ccc(C#N)cc3F)cc2Cl)CC1`, -72.1%; under `CCN(CC)CCCOC(=O)C(OC)(c1ccccc1)c1ccccc1.Cl`, -27.9%.
As for `[Cl-].[NH3+]CCCn1c(C(=O)c2ccc(Cl)cc2)c2ccc([N+](=O)[O-])cc2[n+]1[O-]`, the “hERG current change (%, negative = inhibition) at 10uM” value is -63.8%.
On to `CN(C)CCCNC(=O)/C(=C\c1ccc(-c2ccc(Br)cc2)o1)NC(=O)c1ccccc1`, for which the “hERG current change (%, negative = inhibition) at 10uM” value is -75.1%.
The value for `COc1cccc(CNC(=O)CCCn2ncn3c(cc4occc43)c2=O)c1` was -42.9%; that for `CC(=O)NC(Cc1ccccc1C)C(=O)NC1CCN(c2ncccc2[N+](=O)[O-])CC1` (centres unmarked) was -1.73%; that for `CCCCCCCN1CCN=C1Nc1ccccc1` was -58%.
Under `Cc1nc2oc3ccc(Cl)cc3c(=O)c2cc1C(=O)O` stands 19%; under `CC(C)c1ccc(Oc2cccc(C(=O)/C(C#N)=C/N(C)C)c2)cc1`, -14.6%.
The value for `COc1ccc(C(=O)C2CCCN(C(=O)Cc3c(C)noc3C)C2)cc1OC` (centres unmarked) was -3.81%; that for `COc1ccccc1-c1ccc(SCC(=O)NC2CCCCC2)nn1` was -72%.
As to `CCc1ccc(CNC(=O)CCC(=O)N2Cc3cccc(OC)c3Oc3ncccc32)cc1`, the “hERG current change (%, negative = inhibition) at 10uM” value is on record as -75%.
For `CCC(=O)N1CCN(c2ccc(NC(=O)c3ccc(C#N)cc3F)cc2Cl)CC1`, the “hERG current change (%, negative = inhibition) at 10uM” value was -7.73%.
